In the supplement of paper PMC11732987, “Enantioselective OTUD7B fragment discovery through chemoproteomics screening and high-throughput optimisation” (Communications Chemistry, 2025):

Molecular target: T1, USP42 (UniProt Q9H9J4)
T1 sequence (whole entry): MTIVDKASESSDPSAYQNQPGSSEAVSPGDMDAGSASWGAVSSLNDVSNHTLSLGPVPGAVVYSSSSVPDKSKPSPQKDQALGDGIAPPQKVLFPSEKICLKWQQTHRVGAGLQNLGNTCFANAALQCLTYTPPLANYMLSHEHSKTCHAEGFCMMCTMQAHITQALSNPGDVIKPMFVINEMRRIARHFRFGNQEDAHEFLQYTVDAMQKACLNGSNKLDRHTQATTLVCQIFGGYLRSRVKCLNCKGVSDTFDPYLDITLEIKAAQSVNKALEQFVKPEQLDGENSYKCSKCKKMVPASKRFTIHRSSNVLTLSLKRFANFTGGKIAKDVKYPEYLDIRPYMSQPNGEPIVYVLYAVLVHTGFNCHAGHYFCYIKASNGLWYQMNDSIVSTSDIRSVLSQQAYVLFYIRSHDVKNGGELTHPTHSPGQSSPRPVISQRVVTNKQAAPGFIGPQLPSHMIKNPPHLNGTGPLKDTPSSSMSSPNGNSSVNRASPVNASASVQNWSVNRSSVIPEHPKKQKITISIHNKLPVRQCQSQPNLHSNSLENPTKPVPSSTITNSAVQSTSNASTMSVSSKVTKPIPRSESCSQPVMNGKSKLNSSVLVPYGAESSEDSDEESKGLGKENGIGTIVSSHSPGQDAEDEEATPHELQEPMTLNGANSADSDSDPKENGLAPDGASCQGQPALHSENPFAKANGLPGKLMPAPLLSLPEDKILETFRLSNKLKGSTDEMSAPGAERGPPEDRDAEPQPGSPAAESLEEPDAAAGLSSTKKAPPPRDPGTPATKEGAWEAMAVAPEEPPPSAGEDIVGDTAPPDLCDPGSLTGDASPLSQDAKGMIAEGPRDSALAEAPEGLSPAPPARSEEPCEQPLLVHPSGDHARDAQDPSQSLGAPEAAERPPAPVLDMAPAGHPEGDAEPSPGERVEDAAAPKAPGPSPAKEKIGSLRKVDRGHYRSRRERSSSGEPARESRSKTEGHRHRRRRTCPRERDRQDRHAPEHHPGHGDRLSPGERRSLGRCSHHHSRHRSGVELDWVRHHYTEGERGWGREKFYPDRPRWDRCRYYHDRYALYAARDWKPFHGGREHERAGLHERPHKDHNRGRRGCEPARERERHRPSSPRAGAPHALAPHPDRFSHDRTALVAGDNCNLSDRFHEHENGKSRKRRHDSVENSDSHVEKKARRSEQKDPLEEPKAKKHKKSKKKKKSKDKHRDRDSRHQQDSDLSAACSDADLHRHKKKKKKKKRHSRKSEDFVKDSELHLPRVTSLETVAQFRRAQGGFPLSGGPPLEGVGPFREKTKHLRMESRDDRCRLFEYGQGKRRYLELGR
Assay: log2 ratio of Biotin-Ahx-Ub-VS probe labelling (fragment/DMSO); higher = less target engagement (more negative = stronger competition), active = hit call of the paper (q ≤ 0.05, log2 ratio ≤ -1)
Details: compound concentration: 200 uM; treatment time: 3 h
How it was run: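 Each value is an average log2 ratio of fragment to vehicle, tested by unpaired t-test. The underlying Spectronaut label-free quantities were global-median-normalised, and only proteins with ≥2 unique peptides were included. Triplicate HEK293T lysate samples (495 µg) were exposed to fragment at 200 µM or vehicle for 3 h, then to Biotin-Ahx-Ub-VS at 0.5 µM final for 1 h, before NeutrAvidin enrichment of labelled DUBs, LysC and trypsin digestion, and diaPASEF LC-MS/MS.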

Row | Structure (SMILES) | log2 ratio of Biotin-Ahx-Ub-VS probe labelling
1 | O=C(CCl)Nc1ccc(F)cc1Cl | 0.367 (inactive)
2 | O=C(CCl)Nc1cccc2ncccc12 | 0.41 (inactive)
3 | O=C(CCl)NC(Cn1ccccc1=O)c1ccccc1 (stereo unspecified) | -0.346 (inactive)
4 | Cc1n[nH]c(=O)c2c(NC(=O)CCl)oc(C)c12 | 0.339 (inactive)
5 | Cc1ccc(-c2nnc(C)[nH]2)c(NC(=O)CCl)c1 | 0.00752 (inactive)
6 | Cc1ccc(C)c(Oc2ccc(CNC(=O)CCl)cn2)c1.Cl | -0.119 (inactive)
7 | Cc1nc(CN2CCCN(C(=O)CCl)CC2)no1.Cl | 0.102 (inactive)
8 | N#Cc1ccc(CNC(=O)CCl)cc1 | 0.0438 (inactive)
9 | CC(C)n1nccc1NC(=O)CCl | -0.0446 (inactive)
10 | CC(NC(=O)CCl)c1ccc2[nH]ncc2c1 (stereo unspecified) | 0.605 (inactive)
11 | Cl.O=C(CN1CCN(C(=O)CCl)CC1)Nc1ccc(F)cc1 | 0.733 (inactive)
12 | CC(NC(=O)CCl)c1cnn(C2CC2)c1 (stereo unspecified) | 0.309 (inactive)
13 | NC(=O)C(Cc1ccccc1)NC(=O)CCl (stereo unspecified) | -0.119 (inactive)
14 | O=C(CCl)NC1CCN(C(=O)C2CCCCC2)CC1 | 0.471 (inactive)
15 | Cc1cc(Cl)ccc1NC(=O)CCl | -0.0727 (inactive)
16 | COc1ccc(Cl)cc1NC(=O)CCl | 0.21 (inactive)
17 | O=C(CCl)Nc1nnc(CC(F)(F)F)o1 | -0.117 (inactive)
18 | O=C(CCl)N(C1=CCCCC1)C1CC1 | 0.331 (inactive)
19 | Cc1ccc(CN(CCO)C(=O)CCl)cc1 | -0.148 (inactive)
20 | CC(NC(=O)CCl)c1cccc2ccccc12 (stereo unspecified) | -0.241 (inactive)
21 | O=C(CCl)N1CCCCC12CCOCC2 | -0.368 (inactive)
